A selection: hits, their analogues and other compounds. The true share with any hit is near 10%.
JMJD2A Tudor: blocks the human JMJD2A Tudor domain; 390,000 compounds, 4.4% hits; O75164; Potency, µM (top dose mostly 114 µM), without a hit: top-dose activity change, negative = inhibition, most hits filed as inhibitors; AlphaScreen JMJD2A-Tudor / H3K4me3 peptide binding; also: potency is read from the fitted curve at half-maximal effect; % is scaled to controls: 0 for no effect and ±100 for the full control effect; nearly all actives have a fitted effect of over 50% in size
BAZ2B block: inhibitors of human BAZ2B bromodomain | AID 504333 | Q9UIF8 | Potency, µM (titrated, usually from 114 µM), without a hit: at the highest dose activity change, negative = inhibition, hits mostly inhibitors | AlphaScreen BAZ2B-H3K14Ac peptide displacement | 360,000 compounds, 4.4% hits; also: potency is read from the fitted curve at half-maximal effect; % is scaled to controls: 0 for no effect and ±100 for the full control effect; nearly all actives have a fitted effect of over 60% in size
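AlphaScreen displacement of biotin-H3(5-23)K14Ac peptide (50 nM final) from BAZ2B (50 nM final) in PBS pH 7.4, 0.01% Tween-20; complex preformed 30 min RT, then compounds (top 110 uM) 30 min RT, beads 20 min dark.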
HP1b chromo inh: HP1-beta chromodomain-methylated histone interaction inhibition; Potency, µM (titrated, usually from 114 µM), for the others: at the top dose activity change, negative = inhibition, actives largely listed as inhibitors; AlphaScreen HP1-beta / biotin-H3K9me3 peptide binding; AID 540317; 390,000 compounds, 0.56% hits; also: potency is read from the fitted curve at half-maximal effect; nearly all actives have a fitted effect of over 70% in size
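HP1-beta protein (50 nM final) preincubated 30 min at room temperature with biotinylated H3(1-18)K9me3 peptide (50 nM) in PBS pH 7.4, 0.01% Tween-20, then compound added for 30 min. AlphaScreen streptavidin donor/nickel chelate acceptor beads (10 ug/mL final), 30 min dark, luminescence read.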
G9a block: G9a (human) methyltransferase inhibition; Q96KQ7; G9a H3K9 monomethylation, AlphaScreen, 2 h; Potency, µM (highest dose often 102 µM), for inactives: top-dose activity, negative = inhibition, most hits filed as inhibitors; 350,000 compounds, 8.8% hits; also: potency is read from the fitted curve at half-maximal effect; % is scaled to controls: 0 for no effect and ±100 for the full control effect; nearly all actives have a fitted effect of over 75% in size
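Readings reflect AlphaScreen signal from monomethyl-H3K9 antibody detection. HMT at 20 nM; substrate b-H3K9 500 nM; cofactor SAM 20 uM; 2 h RT reaction; compounds tested as titrations in qHTS with 15 min preincubation.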
CtBP-E1A inh: inhibitors of CtBP/E1A interaction | AlphaScreen GST-E1A/His-CtBP binding, 1536-well; active compounds read low | activity change, % (concentration not given with the values) | 340,000 compounds, 0.49% hits | AID 651724; in the data active = activity change below about -65%; inconclusive = mostly about -30% to -63%; also: % is scaled to controls: 0 for no effect and ±100 for the full control effect
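Protein mix (5X: 125 nM each GST-E1A, His-CtBP) was incubated with pinned compound 2 h at 37 deg C in dark, in 50 mM Tris pH 8.0 buffer with 300 mM NaCl. Glutathione donor and nickel acceptor beads followed; AlphaScreen signal read after 1 h.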
Six1-Eya2 blk: inhibitors of human Six1/Eya2 interaction. Q15475+O00167. AlphaScreen GST-Six1/His-Eya2 binding, biochemical; active compounds read low. activity change, % (test concentration not listed). 360,000 compounds, 0.56% hits; in the data active = activity change below about -65%; inconclusive = mostly about -30% to -63%; also: % is scaled to controls: 0 for no effect and ±100 for the full control effect
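AlphaScreen with GST-Six1 and His-Eya2 (5X mix: 250 nM and 500 nM), glutathione donor and nickel acceptor beads; buffer 50 mM Tris pH 8.0, 300 mM NaCl, 1 mM TCEP; 1 h at 37 C in the dark.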
* marks the source's active call; other numbers are inactive results; ? = inconclusive; . = no result given; [ ] = dose if it differs, or a comment. Unless noted, calls follow the shape of the dose curve; as a rule, active = well fitted inhibition curve with a large enough effect; inconclusive = small, poorly fitted or top-dose-only effect; inactive = no such curve, though single readings can be large or run the other way.

SMILES	JMJD2A Tudor	BAZ2B block	HP1b chromo inh	G9a block	CtBP-E1A inh	Six1-Eya2 blk
CC(Nc1ncnc2c1cnn2-c1cccc(Cl)c1)c1ccccc1 (configuration not stated)	6.1%	21.7%	84.4%	26.7%[59 µM]	.	.
C/C(CCc1ccc2c(c1)OCO2)=N\N=C(/N)SC1CC(=O)N(c2ccccc2F)C1=O (configuration not stated)	-10.2%	15.8µM*	24.3%	33.5%[0.501 µM]	-3.0	-9.7
CCC(CN(C)C)Oc1cc(NCc2ccccc2)c2ncn(C(C)C)c2c1 (configuration not stated)	89.1µM*	.	7.8%	.	-15.8	-7.9
COCCNC(=O)Cn1c(=O)n(CCCC(=O)NCc2ccc3c(c2)OCO3)c(=O)c2sccc21	-28.8%	1.6%	7.5%	-4.4%	0.0	-16.1
CN(C(=O)COC(=O)COc1ccc2ccccc2c1)c1c(N)n(Cc2ccccc2)c(=O)[nH]c1=O	-19.3%	4.8%	22.1%	-36.7%[12.7 µM]	-4.8	-0.5
COc1cc2[nH]c(=S)nc(NCCc3ccc(C)cc3)c2cc1OC	?	-11.3%	12.7%	4.7%	-86.8*	?
COc1cccc(S(=O)(=O)Nc2ccc3sc(C)nc3c2)c1	79.4µM*	-8.2%	25.9%	22.4µM*	-3.7	-1.1
Cc1ccc2[nH]c(C)c(/C=N/Nc3nc4ccccc4s3)c2c1	44.7µM*	?	-24.9%	?	-15.1	-9.3
O=S(=O)(NCCc1cn(S(=O)(=O)c2ccccc2)c2ccccc12)c1ccccc1	50.1µM*	.	0.3%	.	.	.
CCOC(=O)c1c(NC(=O)C2CCCCC2C(=O)O)sc2c1CCCCC2 (configuration not stated)	-26.8%	?	-1.8%	-45.0%	4.3	-6.7
CCN(CC)C1CCN(C(=O)c2cc(COc3ccc(-n4cncn4)cc3)on2)C1 (configuration not stated)	0.7%	4.0%	26.9%	.	-16.8	13.6
Cc1cc(Cl)cc(Cl)c1OCCN1CCCC1	50.1µM*	-8.6%	?	50.1µM*	-10.5	2.9
COc1ccc2nc(/N=C\N(C)C)sc2c1	-51.9%[57.1 µM]	56.2µM*	?	?	-0.2	3.0
O=C(CSc1ccc2nnc(-c3cccnc3)n2n1)N1CCc2ccccc21	.	-2.2%	.	?	.	.
CC(C)(C)NC(=O)NC(=O)CN1CCCc2ccccc21	-30.2%	-22.5%	-10.0%	?	5.4	-8.9
O=C(Cn1c(=O)oc2ccccc21)Nc1n[nH]c(=S)s1	3.55µM*	-25.2%	?	1.26µM*	-2.1	-2.4
Cc1cc(Cl)c(OCCCSc2nc(C)cc(=O)[nH]2)c(Br)c1	4.0%	-0.4%	17.7%	23.4%[12.7 µM]	0.8	-2.0
CCc1ccc(-c2c(C)sc(NC(C)=O)c2C(N)=O)cc1	?	-7.7%	-33.7%	11.2µM*	1.1	-2.6
CCOC(=O)c1ccc(NC(=S)N2CCSC2c2ccc(OC)cc2)cc1 (configuration not stated)	-4.0%	9.5%	44.1%	?	3.4	-8.9
COc1ccccc1CNC(=O)CSC1=Nc2ccccc2N=C(c2ccc(F)cc2)C1	-12.1%	-5.6%	11.1%[57 µM]	5.5%[59 µM]	.	.
COC(=O)c1ccc(C2NC(c3ccc4c(c3)OCO4)=CC(c3ccccc3O)N2)cc1 (configuration not stated)	-29.8%	.	5.9%	.	.	.
O=c1c2ccccc2cnn1Cc1ccc(Cl)c(Cl)c1	51.8%	65.9%	61.2%	19.9%	-6.3	27.1
O=C(CSc1nc2ccccc2nc1Cc1ccccc1)N1CCCc2ccccc21	-0.6%	0.2%	39.6%[57 µM]	27.4%[59 µM]	.	.
COCCN(C(=O)COC(=O)COc1ccc2ccccc2c1)c1c(N)n(Cc2ccccc2)c(=O)[nH]c1=O	-15.0%	.	10.2%	.	-2.5	0.2
Cc1ccc(NS(=O)(=O)c2cccc3nsnc23)cc1	-26.0%	3.9%	16.4%	?	4.6	-2.3
SMILES	JMJD2A Tudor	BAZ2B block	HP1b chromo inh	G9a block	CtBP-E1A inh	Six1-Eya2 blk
Cc1nn(CC(=O)Nc2nnc(CC(=O)N3CCCC3)s2)c(=O)c2ccccc12	3.8%[11.4 µM]	-3.4%	-8.0%	44.7µM*	-2.2	11.1
O=C(Cc1ccccc1)NC(c1ccco1)c1c(O)ccc2ccccc12 (configuration not stated)	?	?	-3.0%	50.1µM*	-1.1	-5.8
CCOc1cc(/C=N/O)ccc1OCC(=O)Nc1cccc(C)c1	-4.2%	19.0%	18.6%	30.3%	-13.1	-4.6
COc1ccc(C2C(C#N)=C(N)Oc3c2oc(CO)cc3=O)c(OC)c1OC (configuration not stated)	11.2µM*	12.4%	15.7%	-13.4%[59 µM]	-5.7	-2.3
CCc1c(C)nc2[nH]nc(NC(=O)C(F)(F)F)n2c1=O	89.1µM*	?	-13.9%	15.8µM*	-0.1	3.4
CC1CC(=O)Nc2ccccc2N1C(=O)CN1CCN(C=O)CC1 (configuration not stated)	1.3%	-9.5%	21.2%	0.8%	-6.6	-3.5
CC(C)COc1ccc(-c2nn(-c3ccccc3)cc2/C=C2/SC(=S)N(CC(=O)O)C2=O)cc1	44.7µM*	44.7µM*	39.8µM*	50.1µM*	.	-7.4
CC1CC(C)(C)NC(=S)N1CCCC(=O)N1CCN(c2ccc(F)cc2)CC1 (configuration not stated)	-11.1%	-4.1%	3.1%	-13.0%[59 µM]	-3.1	-15.6
COc1ccc(NC(=O)C(=O)NNC(=O)COc2ccc(Cl)cc2)c(OC)c1	-9.0%	-1.7%	46.3%	37.3%	-26.3	-15.2
COC(=O)c1ccc(CN2CCc3ccccc32)cc1	39.8µM*	?	-19.2%	.	-19.0	-29.2
COc1cc(C(=O)OC(C)C(=O)NC(=O)NC2CCCCC2)ccc1OC(F)F (configuration not stated)	-21.5%	0.9%	26.8%	10.4%[12.7 µM]	.	1.6
O=C(CC1C(=O)NCCN1Cc1ccc(Cl)c(F)c1)NC1CCCCC1 (configuration not stated)	?	0.1%	32.6%	57.4%	1.3	-1.3
COC(CNC(=O)c1ccc(N2CCc3ccccc32)c([N+](=O)[O-])c1)OC	?	39.8µM*	?	44.7µM*	3.2	?
CCOC(=O)CNC(=O)C1CCCN(c2ncccn2)C1 (configuration not stated)	-19.0%	9.3%	1.0%	-1.2%[59 µM]	?	-83.1*
COc1ccc(-c2ccc(C(=O)NCc3ccc(N(C)C)cc3)c3occc23)c(C)c1	.	.	.	.	-66.3*	-65.0*
COc1ccc(OCC(O)CN2CCN(Cc3ccc4c(c3)OCO4)CC2)cc1 (configuration not stated)	-12.7%	-11.6%	27.5%	20µM*	1.2	0.0
CCc1nn(CC(=O)Nc2c(C)cccc2C)c(=O)c2cc3sccc3n12	-9.8%	2.1%	24.5%	-8.3%[59 µM]	.	.
CC(O)CNc1ncnc2nc[nH]c12 (configuration not stated)	-6.2%	4.7%	41.3%	11.0%[2.33 µM]	1.1	3.0
CCOC(=O)C1=C(C)N=C2SCCC(=O)N2C1c1ccc(OC)cc1 (configuration not stated)	.	-14.0%	.	-4.6%[12.7 µM]	.	.

Source: PubChem
